Consider 40 molecules from PubChem BioAssay (NCATS).

Records with an inconclusive call do not appear. A number with no mark means an inactive call. Calls of active or inactive are those of the source. The call rests on the fitted dose curve; in most records, active means well fitted cell-killing curve with a large enough effect; inconclusive means small, poorly fitted or top-dose-only effect; inactive means flat fitted curve, though single readings scatter.
Potency means the concentration at half of the fitted maximal effect.

This assay is described as follows: Cell Viability - LYMP2-023 (AID 975). Further: nearly all actives have a fitted effect of over 55% in size. To be noted: LYMP2-023 lymphoblastoid cell viability; series mostly up to 92.2 µM; activity change, negative = cytotoxicity: at the top concentration. The source says: NIH Chemical Genomics Center [NCGC]
NIH Molecular Libraries Screening Centers Network [MLSCN]
National Institutes of Environmental Health Sciences [NIEHS]
National Toxicology Program [NTP]
We have developed a 1536-well cell-based assay for quantitative high throughput screening (qHTS) against a number of cell lines to determine in vitro cytotoxicity of small molecules. This particular assay uses a human lymphoblastoid cell line (LYMP2-023) purchased from Coriell Institute for Medical Research.
NCGC Assay Protocol Summary:
The CellTiter-Glo luminescent cell viability assay (Promega) is a homogeneous method to measure the number of viable cells in culture. The end point readout of this assay is based on quantitation of intracellular ATP, an indicator of metabolic activity, using the luciferase reaction. Luciferase catalyzes the oxidation of beetle Luciferin to oxyluciferin and light in the presence of ATP. The luminescent signal is proportional to amount of ATP present.
Using the CellTiter-Glo luminescent cell viability assay, the amount of cellular ATP was measured in the lymphoblastoid cell line with complete culture medium following compound treatment for 24 hours. The assay was performed in opaque white Kalypsys 1536-well plates. In the screen, tetraoctylammonium bromide was used as positive control. Library compounds were measured for their ability to cause acute toxicity in the cell line, as reflected by a decrease in intracellular ATP levels, in a concentration-dependent manner. […] AC50 values were determined from concentration-response data modeled with the standard Hill equation.
qHTS protocol for CellTiter Glo lymphoblastoid cellular assay
[Step] [Parameter] [Value] [Description]
1. Reagent; 5 uL; 2500 lymphoblastoid cells/well
2. Time; 5 hr; 37 C incubation
4. Controls; 23 nL; Tetraoctylammonium bromide 6.4pM to 92 uM
5. Time; 24 hr; 37 C incubation
6. Reagent; 5 uL; CellTiter Glo reagent
7. Time; 30 min; Room Temperature
8. Detection; Luminescence; Viewlux plate reader
Keywords: cell viability, cytotoxicity, lymphoblastoid cell line, luminescence, NTPHTS, NTPHTS_NCGC, NIEHS, DSSTox, MLSMR, MLSCN, NIH Roadmap, qHTS, NCGC
For the molecule `CC(=O)OC(C(=O)c1ccccc1)c1ccccc1` (stereo not given), the “activity change, negative = cytotoxicity” value is -8.54%.
Still for that read-out and setting: in the case of `CC(C)OCC1CO1` (stereo not given) it was -0.0393%; in that of `CCCCCCCCC1CO1` (stereo not given), -7.15%; in that of `Cc1ccc(C(=O)O)cc1[N+](=O)[O-]`, -4.94%.
In the case of `Cc1cc(=O)oc2cc(O)cc(O)c12`, the “activity change, negative = cytotoxicity” value is 10.2%.
The same measure, in the same setting: as for `Oc1cc(Cl)cc(Cl)c1Cl`, the figure is 3.96%; as for `CCOC(=O)C1OC1c1ccccc1` (stereo not given), 5.21%.
Still for that read-out and setting: in the case of `O=CC(=O)c1ccccc1` it was -19.9%; in that of `Brc1cc(Br)c(Oc2cc(Br)c(Br)cc2Br)cc1Br`, -5.18%; in that of `CCCCNCC`, 2.61%.
Same read-out and setting: in the case of `Nc1cc(C(=O)O)c(O)c(S(=O)(=O)O)c1` it was 4.04%.
For the molecule `CCOc1ccc2nc(N)sc2c1`, the “activity change, negative = cytotoxicity” value is -10.4%.
Turning to `Cc1c(N)cccc1Cl`, the “activity change, negative = cytotoxicity” value is -0.852%.
For `NC(=O)Nc1nc2ccccc2[nH]1`, the “activity change, negative = cytotoxicity” value was -1.15%.
Consider `O=[N+]([O-])c1ccc(F)cc1F`, for which the “activity change, negative = cytotoxicity” value was -21.5%.
For the molecule `COc1ccc(C(=O)Nc2ccccc2)cc1[N+](=O)[O-]`, the “activity change, negative = cytotoxicity” value is -7.52%.
The same measure, in the same setting: in the case of `C[C@@H]1CC2(OC(O)[C@]3(C)O[C@H]23)O[C@H]2C[C@@]3(C)[C@@H]4CC[C@H]5C(C)(C)C(O[C@@H]6OC[C@@H](O)[C@H](O)[C@H]6O)CC[C@@]56C[C@@]46CC[C@]3(C)[C@@H]12` (stereo not given in full) it was -25.9%.
Still for that read-out and setting: in the case of `CCCCCCc1ccc(-c2ccc(C#N)cc2)cc1` it was -5.96%.
Same read-out and setting: in the case of `O=[N+]([O-])c1ccccc1Nc1ccccc1` it was 1.02%; in that of `COc1ccc([N+](=O)[O-])cc1N`, -4.11%; in that of `CC(=O)OCc1ccc2c(c1)OCO2`, -0.596%.
For `CCCCCCCCOc1ccc(C(=O)O)cc1`, the “activity change, negative = cytotoxicity” value was -5.67%.
Still for that read-out and setting: in the case of `C=Cc1cccc(C)c1` it was -3.33%.
Still for that read-out and setting: as for `CCC(Cl)CC(Cl)C(Cl)C(Cl)C(Cl)C(C)Cl` (stereo not given), the figure is -2.4%; as for `O=C(O)/C=C/c1ccc(/C=C/C(=O)O)cc1`, -6.93%.
For `CCCC(=O)OC(=O)CCC`, the “activity change, negative = cytotoxicity” value is 0.697%.
Still for that read-out and setting: in the case of `CCc1ccc(C(c2ccc(CC)cc2)C(Cl)Cl)cc1` it was -13.4%; in that of `Brc1ccc(-c2ccccc2)cc1`, 3.2%; in that of `CC(C)(C)C(=O)C1C(=O)c2ccccc2C1=O`, -19.8%.
Turning to `CN(C)c1ccc(Cc2ccc(N(C)C)cc2)cc1`, the “activity change, negative = cytotoxicity” value is -3.26%.
With `c1ccc(CSCc2ccccc2)cc1`, the “activity change, negative = cytotoxicity” value is 4.42%.
In the case of `c1ccc2c(c1)ccc1ccccc12`, the “activity change, negative = cytotoxicity” value was -2.15%.
On to `Oc1c(Cl)cc(Cl)c(Cl)c1Cl`, for which the “activity change, negative = cytotoxicity” value is -9.08%.
Regarding `C=CC(C)(O)CCCC(C)CCCC(C)CCCC(C)C` (stereo not given), the “activity change, negative = cytotoxicity” value was -0.231%.
The same measure, in the same setting: in the case of `C1CCCNCC1` it was 0.557%; in that of `CCCCCCCC/C=C\CCCCCCCC(=O)N(CCO)CCO`, 2.03%; in that of `Nc1cc([N+](=O)[O-])ccc1O`, -4.29%.
Same read-out and setting: in the case of `C/C(Cl)=C/CCl` it was -0.411%.
Regarding `N=C1C=CC(=C(c2ccc(N)cc2)c2ccc(N)cc2)C=C1`, the Potency was 10 µM (active).
As for `OCC(CO)(CBr)CBr`, the “activity change, negative = cytotoxicity” value was 0.921%.
